From PubChem
NPSR antag: antagonists of human neuropeptide S receptor cAMP signaling. Q6W5P4. hit rate 1% among 220,000. Potency, µM (series often up to 38.3 µM), hits mostly inhibitors. AID 1461. CHO-NPSR cells, cAMP TR-FRET, antagonist mode; also: nearly all actives have a fitted effect of over 50% in size
RXFP1 antagonist: antagonists of human relaxin receptor RXFP1; Q9HBX9; HEK293-RXFP1, relaxin-stimulated cAMP HTRF, 30 min; hits give low values; activity change, negative = inhibition, % at 57.5 µM; hit rate 0.59% among 350,000;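 active = activity change of -60% or lower, but not beyond a set lower limit; inconclusive = change between -60% and -40%, or beyond the set limit; inactive = change above -40%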
Target sequence (Q9HBX9 whole entry, looked up): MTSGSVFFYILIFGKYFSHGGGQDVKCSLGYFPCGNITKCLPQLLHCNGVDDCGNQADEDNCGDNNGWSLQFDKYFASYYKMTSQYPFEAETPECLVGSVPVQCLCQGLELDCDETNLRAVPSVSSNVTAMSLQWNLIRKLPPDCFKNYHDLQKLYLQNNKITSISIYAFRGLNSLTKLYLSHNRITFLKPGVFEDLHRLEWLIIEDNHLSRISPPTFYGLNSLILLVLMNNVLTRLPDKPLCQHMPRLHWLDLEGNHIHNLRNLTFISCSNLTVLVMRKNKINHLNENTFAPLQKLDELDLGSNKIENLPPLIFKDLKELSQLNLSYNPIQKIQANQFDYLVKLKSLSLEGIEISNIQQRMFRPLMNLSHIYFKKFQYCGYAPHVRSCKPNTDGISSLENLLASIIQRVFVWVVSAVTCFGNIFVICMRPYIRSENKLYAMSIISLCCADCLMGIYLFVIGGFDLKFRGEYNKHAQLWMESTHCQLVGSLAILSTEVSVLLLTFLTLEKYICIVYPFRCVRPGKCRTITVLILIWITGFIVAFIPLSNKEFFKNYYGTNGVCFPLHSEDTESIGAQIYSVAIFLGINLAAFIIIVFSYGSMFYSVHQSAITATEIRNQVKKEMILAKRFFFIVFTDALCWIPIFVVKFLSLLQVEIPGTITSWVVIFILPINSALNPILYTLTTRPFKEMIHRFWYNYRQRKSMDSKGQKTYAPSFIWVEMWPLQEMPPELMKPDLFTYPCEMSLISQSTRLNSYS
BRCA1 expr act: activators of BRCA1 expression. MCF7-BRCA1-FFLuc reporter, luminescence, 48 h; response scale: scaled: vehicle 0%, 10 µM genistein 100%. Potency, µM (highest dose often 46.1 µM), most hits filed as activators. hit rate 1.1% among 380,000. AID 624202; also: nearly all actives have a fitted effect of over 80% in size
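MCF7-BRCA1-FFLuc, 2000 cells/well; 2 h attach, 37 °C/5% CO2; compound 48 h; luciferase substrate 15 min; luminescence end-point. Norm. to genistein 10 microM max activation and DMSO; concentration-response curves fitted.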
IL-2 act: activators of IL-2; IL-2 activation reporter assay, cell-based qHTS; stimulated with anti-CD3/CD4/CD28 beads; in transgenic mouse T cells; activation, % (series mostly up to about 46 µM); hit rate 0.065% among 360,000; AID 652025; in the data active = activation above about 50%; inconclusive = mostly about 30% to 49%
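Unstimulated transgenic mouse T cells; 60-min compound exposure; bead-based TCR/CD4/CD28 stimulation; 18 h culture, 37 degrees C; dual fluorescence (EGFP, DsRed) plate cytometry.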
Giardia killer: kills Giardia lamblia | Giardia lamblia trophozoite viability | activity change, % at 7.66 µM, hits read low | hit rate 0.15% among 340,000; in the data active = activity change below about -80%; inconclusive = between about -30% and that limit;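 also: parasites exposed to compound for two days anaerobically before the ATP read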
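Luminescent ATP signal served as the viability read-out, measured 15-30 min after adding ATP detection reagent to trophozoites that had been incubated with compounds for 48 hrs at 37 deg C anaerobically at 100 cells/well.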
RXFP1 agonist: RXFP1 (human) receptor agonism; hit rate 0.3% among 370,000; Potency, µM (top dose mostly 57.5 µM), hits mostly activators; AID 2676; HEK293T-RXFP1 cAMP TR-FRET, 30 min; response scale: percent of porcine relaxin response, buffer zero; Q9HBX9; also: nearly all actives have a fitted effect of over 60% in size
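Agonist response is measured as cAMP accumulation in an RXFP1-transfected HEK293T line under PDE4 inhibition. Values are scaled between buffer-only and 29 nM porcine relaxin, and EC50s come from standard Hill equation fits.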
Large screens that a line does not name were inactive. An excerpt weighted towards active compounds, which were near 1.9% of everything screened. Unless noted, calls follow the shape of the dose curve; as a rule, active = well fitted curve in the direction sought with a large enough effect; inconclusive = small, poorly fitted or top-dose-only effect, or another doubt; inactive = no such curve, though single readings can be large; an effect the other way counts as inactive or inconclusive.

c1ccc(CSc2nc3ncccc3[nH]2)cc1	none (no result: NPSR antag, BRCA1 expr act, IL-2 act, Giardia killer)
COc1ccc2cc(C(=O)NCCc3ccccc3)[nH]c2c1	BRCA1 expr act 4.5µM (no result: NPSR antag)
O=C(NC1CC1)c1sc2cc(Cl)ccc2c1Cl	BRCA1 expr act inconclusive (no result: NPSR antag)
COc1ccc(C2CC2/C(=N/OC(=O)c2cccs2)c2ccccc2)cc1 (stereo not given)	NPSR antag inconclusive, BRCA1 expr act 7.1µM
Nc1cc(N)[nH]c(=S)n1	none (no result: NPSR antag, RXFP1 antagonist, IL-2 act, Giardia killer, RXFP1 agonist)
CC(=O)Nc1cccc(OCCCOc2ccc([N+](=O)[O-])cc2)c1	none
O=C1NC2CCCCN2C12CCN(CCCN1c3ccccc3CCc3ccc(Cl)cc31)CC2 (stereo not given)	RXFP1 antagonist -73.6 (no result: NPSR antag, BRCA1 expr act, IL-2 act, Giardia killer, RXFP1 agonist)
Cc1ccc(Cl)cc1-n1ncc2c(NC3CCCCC3)ncnc21	none (no result: NPSR antag, BRCA1 expr act, IL-2 act, Giardia killer)
CCC(C)n1nnc2c(=O)oc3ccccc3c21 (stereo not given)	none
CN(CC(=O)Nc1ccc(Cl)c(Cl)c1)Cc1nnc(-c2ccc(F)cc2)o1	RXFP1 antagonist -63
O=C(CBr)c1ccc(Oc2ccc(C(=O)C[n+]3cccc(Br)c3)cc2)cc1	none (no result: NPSR antag, RXFP1 antagonist, IL-2 act, Giardia killer, RXFP1 agonist)
CCC(=O)N1CCc2cc(S(=O)(=O)NC(CC(C)C)C(=O)Nc3cc(C)ccc3OC)ccc21 (stereo not given)	none (no result: NPSR antag, BRCA1 expr act, IL-2 act, Giardia killer)
Cc1cc(C)c2oc(-c3cccc(NC(=O)COc4ccc(Cl)cc4C)c3C)nc2c1	none (no result: NPSR antag, RXFP1 antagonist, IL-2 act, Giardia killer, RXFP1 agonist)
Cc1ccc(S(=O)(=O)N2CCN(c3nc(-c4cncnc4)nc4ccccc34)CC2)cc1	none (no result: NPSR antag, RXFP1 antagonist, IL-2 act, RXFP1 agonist)
CN(C)CC1CCC/C(=C\c2ccc(OC(=O)c3ccc(Cl)cc3)cc2)C1=O (stereo not given)	none (no result: NPSR antag, RXFP1 agonist)
Cc1nnc(SCc2cccc3ccccc23)s1	BRCA1 expr act 1.26µM
COc1ccc(-c2ccc(C(=O)Nc3cccc(F)c3)c3occc23)c(C)c1	BRCA1 expr act inconclusive (no result: NPSR antag, RXFP1 antagonist, Giardia killer, RXFP1 agonist)
COc1ccc(/C(N)=N/OC(=O)Cc2cccs2)cc1	BRCA1 expr act 8.9µM
COc1cccc(-c2nn(Cc3ccccc3)cc2CO)c1	BRCA1 expr act 12.6µM (no result: NPSR antag)
CCN1C(C(=O)c2ccccc2)=C(OC(=O)COc2ccc(C)cc2)c2ccccc2S1(=O)=O	none (no result: NPSR antag, BRCA1 expr act, IL-2 act, Giardia killer)
CN(C)C(=O)c1ccc(NC(=O)c2cncc(Br)c2)cc1	BRCA1 expr act 11µM
O=[N+]([O-])c1ccc(CN2CCN(c3ccccc3)CC2)o1	Giardia killer -92 (no result: NPSR antag)
COc1ccc(-c2ccc(C(=O)Nc3cccc(Oc4ccccc4)c3)c3occc23)c(C)c1	none (no result: NPSR antag, RXFP1 antagonist, Giardia killer, RXFP1 agonist)
CCOC(=O)c1cc(-c2ccccc2)n(CCCC(=O)Nc2ccc(CC)cc2)c1C	none (no result: NPSR antag, BRCA1 expr act, IL-2 act, Giardia killer)
O=[N+]([O-])c1ccc(CN2CCN(c3ccccc3Cl)CC2)o1	Giardia killer inconclusive (no result: NPSR antag)
O=C(CN1CCCN(Cc2ccccc2Cl)S1(=O)=O)NCc1ccccc1	none (no result: NPSR antag, BRCA1 expr act, IL-2 act, Giardia killer)
Cc1ccc(C(c2nc3ccccc3[nH]2)n2c(-c3ccccc3)nc3ccccc32)cc1 (stereo not given)	BRCA1 expr act 4.47µM (no result: NPSR antag, RXFP1 antagonist, Giardia killer, RXFP1 agonist)
c1ccc(Sc2ncnc3c2oc2ccccc23)nc1	BRCA1 expr act 11µM
O=C(OCc1ccccc1)c1ccc(-c2nnn(Cc3ccccc3F)n2)cc1	none (no result: NPSR antag, BRCA1 expr act, IL-2 act, Giardia killer)
CCOC(=O)c1ccc(NC(=O)Cc2ccc(-n3c(CC)nc4cccnc43)cc2)cc1	RXFP1 antagonist inconclusive (no result: NPSR antag, BRCA1 expr act, IL-2 act, Giardia killer)
CCNC(=O)c1sc2cc(C)ccc2c1Cl	BRCA1 expr act 7.08µM
O=C(Nc1nc2c(Cl)cccc2s1)c1ccc([N+](=O)[O-])o1	Giardia killer -101 (no result: NPSR antag)
Cc1cccc(NC(=O)COc2ccccc2C(=O)Nc2ccccc2)c1	none (no result: NPSR antag, RXFP1 antagonist, IL-2 act, Giardia killer, RXFP1 agonist)
CCC(=O)Nc1ccc(NC(=O)CSc2nc3c(c(=O)n(C)c(=O)n3C)n2CC)cc1	RXFP1 agonist 15.8µM (no result: NPSR antag)
COc1ccc(C2=NOC(COc3ccc([N+](=O)[O-])cc3)C2)cc1 (stereo not given)	none
CC1CCc2c(C(=O)NCC3CCCO3)csc2C1 (stereo not given)	BRCA1 expr act 11µM
O=C(Nc1cccc(S(=O)(=O)NC2=NCCC2)c1)c1ccccc1	none (no result: NPSR antag, RXFP1 agonist)
COc1ccc(-n2nc(-c3ccc(C)cc3)c3cnc4cc(F)c(F)cc4c32)cc1	none (no result: NPSR antag, RXFP1 antagonist, IL-2 act, Giardia killer)
COc1ccc(-c2ccc(C(=O)Nc3cccc(N(C)C)c3)c3occc23)c(C)c1	BRCA1 expr act 2.5µM (no result: NPSR antag, RXFP1 antagonist, Giardia killer, RXFP1 agonist)
